Laboratory results taken from PubChem BioAssay (NCATS).
Inconclusive results are not listed. Activity calls are given as the source filed them. Unless noted, calls follow the shape of the dose curve; as a rule, active = well fitted curve in the direction sought with a large enough effect; inconclusive = small, poorly fitted or top-dose-only effect, or another doubt; inactive = no such curve, though single readings can be large; an effect the other way counts as inactive or inconclusive.

Assays:
[1] = biological target: Lysosomal acid glucosylceramidase (Homo sapiens) (UniProt P04062); assay: Glucocerebrosidase-p2 (AID 348; in the data active = potency below about 10 µM; also: potency is read from the fitted curve at half-maximal effect); settings: purified GBA, blue fluorogenic substrate, 40 min
Lysosomal acid glucosylceramidase (Homo sapiens), sequence (P04062 whole entry, looked up): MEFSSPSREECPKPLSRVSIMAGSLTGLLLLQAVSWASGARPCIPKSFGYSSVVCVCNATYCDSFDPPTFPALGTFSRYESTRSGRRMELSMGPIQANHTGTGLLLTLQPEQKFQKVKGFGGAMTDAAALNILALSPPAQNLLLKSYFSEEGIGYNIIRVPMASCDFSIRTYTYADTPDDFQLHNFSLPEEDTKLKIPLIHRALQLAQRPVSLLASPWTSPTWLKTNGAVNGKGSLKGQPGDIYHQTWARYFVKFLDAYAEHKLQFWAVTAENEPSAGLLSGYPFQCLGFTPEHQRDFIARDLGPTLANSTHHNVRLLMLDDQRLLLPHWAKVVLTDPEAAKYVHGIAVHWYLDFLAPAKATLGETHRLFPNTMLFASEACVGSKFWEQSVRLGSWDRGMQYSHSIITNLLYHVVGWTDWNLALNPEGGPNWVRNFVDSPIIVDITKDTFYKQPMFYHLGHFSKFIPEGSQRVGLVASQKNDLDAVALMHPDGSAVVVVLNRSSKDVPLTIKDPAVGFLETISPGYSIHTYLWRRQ
How it was run: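 Compounds titrated from 0.6 nM upwards against 0.2 nM enzyme in pH 5.9 citric acid/KH2PO4, taurocholate, tween-20; blue fluorogenic substrate 80 uM, 40 min room temperature, stopped and read Ex 365/Em 440 for AC50.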

[2] = AP1 Signaling Pathway (AID 357; active = well fitted curve in either direction with a large enough effect, not every such curve was filed as active; also: % is scaled to controls: 0 for no effect and ±100 for the full control effect); settings: ME-180 AP-1-bla reporter, EGF-induced, beta-lactamase ratio, 5 h; at 7.69 µM (top of the series) unless noted
How it was run: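 AP-1-bla ME-180 cells with beta-lactamase reporter under AP-1 response element, stimulated with EC50 EGF; compounds titrated, 5 hours at 37 degrees Celsius. CCF4 read at 460/530 nm ratio; positive and negative modulators judged by AC50.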

[3] = biological target: Glucocorticoid receptor (Homo sapiens) (UniProt P04150); assay: GR-GFP Redistribution (AID 450;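 active = compounds whose dose series gives a full or clear partial fitted curve of increased nuclear translocation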; also: potency is read from the fitted curve at half-maximal effect); settings: U2OS GR-GFP nuclear translocation, laser cytometry, 2 h
Glucocorticoid receptor (Homo sapiens), sequence (P04150 whole entry, looked up, the tested form may be a part): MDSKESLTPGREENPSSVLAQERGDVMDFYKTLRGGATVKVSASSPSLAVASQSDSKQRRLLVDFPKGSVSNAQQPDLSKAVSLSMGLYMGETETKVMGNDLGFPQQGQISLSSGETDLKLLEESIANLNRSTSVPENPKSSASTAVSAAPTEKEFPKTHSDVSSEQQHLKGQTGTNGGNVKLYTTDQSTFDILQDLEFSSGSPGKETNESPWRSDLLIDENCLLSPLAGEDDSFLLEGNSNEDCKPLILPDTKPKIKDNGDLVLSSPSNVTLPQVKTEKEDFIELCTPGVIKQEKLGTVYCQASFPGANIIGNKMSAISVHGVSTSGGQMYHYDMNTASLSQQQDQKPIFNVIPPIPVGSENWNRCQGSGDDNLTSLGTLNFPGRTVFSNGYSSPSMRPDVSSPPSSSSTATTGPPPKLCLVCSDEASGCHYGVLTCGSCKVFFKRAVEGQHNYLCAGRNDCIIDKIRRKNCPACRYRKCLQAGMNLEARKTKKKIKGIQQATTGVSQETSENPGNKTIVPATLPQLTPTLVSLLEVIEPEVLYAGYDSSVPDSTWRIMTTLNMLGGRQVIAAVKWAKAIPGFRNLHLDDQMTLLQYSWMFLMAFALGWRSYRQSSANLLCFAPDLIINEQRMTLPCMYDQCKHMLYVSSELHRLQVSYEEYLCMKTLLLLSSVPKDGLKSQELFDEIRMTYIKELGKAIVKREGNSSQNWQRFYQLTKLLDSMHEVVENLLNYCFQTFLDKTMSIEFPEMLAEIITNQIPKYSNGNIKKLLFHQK

[4] = biological target: Glucocorticoid receptor (Homo sapiens) (UniProt P04150); assay: GR-EFC Redistribution (AID 451; calls by dose curve; also: potency is read from the fitted curve at half-maximal effect); settings: CHO-K1 GR-EFC translocation, beta-gal luminescence, 2 h
How it was run: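 CHO-K1 cells expressing nuclear EA and GR-ED fragments of b-gal; compounds titrated up to 46 uM final, 2 h at 37 C. GR nuclear translocation read as complemented b-gal luminescence after 1 h RT detection.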

[5] = biological target: Mitogen-activated protein kinase 10 (Mus musculus) (UniProt Q61831); assay: JNK3 AlphaScreen Assay (AID 530; active = well fitted curve in either direction with a large enough effect, not every such curve was filed as active;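 also: kinase came from lysate of stimulated human HepG2 cells; signal reports phosphorylation of biotinylated GST-cJun 1-79 at Ser73 with 10 µM ATP; % is scaled to controls: 0 for no effect and ±100 for the full control effect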); settings: JNK3 lysate, c-Jun phosphorylation; series mostly up to 57.1 µM
How it was run: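 qHTS format: compounds tested as titrations against IL-1beta/TNF-alpha-activated HepG2 lysate JNK3 with biotin-GST-cJun substrate and 10 uM ATP at room temperature. Loss of anti-phospho-cJun AlphaScreen signal indicates inhibition.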

[6] = biological target: 3',5'-cyclic-AMP phosphodiesterase 4B (Homo sapiens) (UniProt Q07343); assay: qHTS Assay for Inhibitors of PDE-IV (AID 607; active = well fitted activation curve with a large enough effect in the main read-out, with a control signal flat, not every such curve was filed as active; also: % of control where 0% means no effect); settings: HEK293 ACTOne CNG channel cells, membrane potential fluorescence; series mostly up to 22.9 µM
3',5'-cyclic-AMP phosphodiesterase 4B (Homo sapiens), sequence (Q07343 whole entry, looked up): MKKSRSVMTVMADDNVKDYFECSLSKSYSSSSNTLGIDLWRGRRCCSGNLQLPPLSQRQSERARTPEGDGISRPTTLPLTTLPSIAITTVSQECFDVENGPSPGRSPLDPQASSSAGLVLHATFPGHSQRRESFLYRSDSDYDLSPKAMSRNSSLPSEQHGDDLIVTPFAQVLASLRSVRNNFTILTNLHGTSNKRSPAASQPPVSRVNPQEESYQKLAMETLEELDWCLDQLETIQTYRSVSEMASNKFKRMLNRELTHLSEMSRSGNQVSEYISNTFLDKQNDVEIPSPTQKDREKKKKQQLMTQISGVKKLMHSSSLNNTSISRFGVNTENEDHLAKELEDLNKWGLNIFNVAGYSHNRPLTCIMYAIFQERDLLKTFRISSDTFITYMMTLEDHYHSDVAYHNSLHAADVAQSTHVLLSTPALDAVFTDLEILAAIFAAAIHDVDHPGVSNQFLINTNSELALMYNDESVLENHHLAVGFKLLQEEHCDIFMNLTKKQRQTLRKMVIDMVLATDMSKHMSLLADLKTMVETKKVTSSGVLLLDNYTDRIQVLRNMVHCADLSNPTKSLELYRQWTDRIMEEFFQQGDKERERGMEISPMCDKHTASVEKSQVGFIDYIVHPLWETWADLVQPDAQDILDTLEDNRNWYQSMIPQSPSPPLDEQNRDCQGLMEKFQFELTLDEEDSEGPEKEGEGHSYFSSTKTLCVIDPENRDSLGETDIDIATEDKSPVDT
How it was run: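 HEK293 ACTOne cells with CNG channel (1000/well), endogenous PDE4; membrane potential dye, compounds up to 22.9 uM final. Fluorescence Ex 535/Em 590; RO 20-1724 (100 uM final) as reference.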

[7] = qHTS Assay for Lipid Storage Modulators (AID 1519; calls by dose curve); settings: Drosophila S3 cells, BODIPY lipid droplet/cell ratio, laser cytometry, cells loaded with oleic acid; for activity change, negative = inhibition: at 57.5 µM (top of the series)
How it was run: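 Cells seeded at 5,000 per well were treated with compounds over a concentration series and loaded with oleic acid (400 uM, as added). Lipid droplet fluorescence (488 nm excitation, 500-530 nm channel) was read by laser-scanning cytometry and normalized to 20 uM Triacsin C.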

[8] = biological target: Dual specificity protein kinase CLK4 (Homo sapiens) (UniProt Q9HAZ1); assay: qHTS Assay for Inhibitors of CDC-like Kinase 4 (Kinase-Glo Assay) (AID 1770); settings: recombinant Clk4, Kinase-Glo ATP depletion luminescence; series mostly up to 66.7 µM; also: nearly all actives have a fitted effect of over 65% in size; also: potency is read from the fitted curve at half-maximal effect
Dual specificity protein kinase CLK4 (Homo sapiens), sequence (Q9HAZ1 whole entry, looked up): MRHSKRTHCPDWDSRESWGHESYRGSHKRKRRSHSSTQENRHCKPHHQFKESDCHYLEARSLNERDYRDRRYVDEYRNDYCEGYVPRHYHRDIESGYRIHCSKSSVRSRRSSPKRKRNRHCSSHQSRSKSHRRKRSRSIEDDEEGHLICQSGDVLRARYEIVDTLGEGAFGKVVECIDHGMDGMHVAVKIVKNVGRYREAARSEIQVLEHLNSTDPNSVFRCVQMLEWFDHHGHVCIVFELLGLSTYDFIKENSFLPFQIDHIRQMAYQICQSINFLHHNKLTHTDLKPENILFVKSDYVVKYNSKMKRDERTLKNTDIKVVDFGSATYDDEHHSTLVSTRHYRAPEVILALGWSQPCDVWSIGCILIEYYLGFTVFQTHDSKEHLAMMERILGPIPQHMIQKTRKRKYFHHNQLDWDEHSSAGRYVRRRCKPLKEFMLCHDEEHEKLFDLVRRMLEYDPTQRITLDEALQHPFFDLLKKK
How it was run: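 Luminescent ATP-depletion read-out (Kinase-Glo) after 4.5 h room-temperature reaction of Clk4 (25 nM final) with RS peptide (100 uM) and ATP (1 uM), pH 7.5 Tris buffer with MgCl2 and DTT.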

[9] = biological target: Dual specificity protein kinase CLK4 (Homo sapiens) (UniProt Q9HAZ1); assay: qHTS Assay for Inhibitors of CDC-like Kinase 4 (ADP-Glo Assay) (AID 1771); settings: recombinant CLK4, ADP-Glo luminescence; series mostly up to 80 µM; also: nearly all actives have a fitted effect of over 70% in size; also: potency is read from the fitted curve at half-maximal effect
How it was run: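 Clk4 (25 nM) was incubated 1 hr at room temperature with 100 uM RS repeat peptide and 1 uM ATP in buffer with 2 mM MgCl2, 0.5 mM EGTA, 2.5 mM DTT. ADP formed was quantified by ADP-Glo luminescence.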

[10] = biological target: Dual specificity protein kinase CLK4 (Homo sapiens) (UniProt Q9HAZ1); assay: qHTS Assay for Inhibitors of CDC-like Kinase 4 (ADP-FP Assay) (AID 1795); settings: Transcreener ADP fluorescence polarization; series mostly up to 50 µM; also: nearly all actives have a fitted effect of over 60% in size; also: potency is read from the fitted curve at half-maximal effect
How it was run: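 Kinase activity was measured as ADP production using Transcreener orange tracer (4 nM) and ADP antibody (1 ug/mL) fluorescence polarization, with ADP calculated from a calibration curve. The 1 h reaction contained 6.25 nM Clk4, 1 uM ATP and 100 uM RS peptide at pH 7.5 with Mg2+.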

[11] = biological target: Ubiquitin carboxyl-terminal hydrolase 1 (Homo sapiens) (UniProt O94782); assay: Inhibitors of USP1/UAF1: Pilot qHTS (AID 504865); settings: purified USP1/UAF1, Ub-rhodamine cleavage fluorescence; series mostly up to 54.9 µM; also: nearly all actives have a fitted effect of over 35% in size; also: potency is read from the fitted curve at half-maximal effect
Ubiquitin carboxyl-terminal hydrolase 1 (Homo sapiens), sequence (O94782 whole entry, looked up): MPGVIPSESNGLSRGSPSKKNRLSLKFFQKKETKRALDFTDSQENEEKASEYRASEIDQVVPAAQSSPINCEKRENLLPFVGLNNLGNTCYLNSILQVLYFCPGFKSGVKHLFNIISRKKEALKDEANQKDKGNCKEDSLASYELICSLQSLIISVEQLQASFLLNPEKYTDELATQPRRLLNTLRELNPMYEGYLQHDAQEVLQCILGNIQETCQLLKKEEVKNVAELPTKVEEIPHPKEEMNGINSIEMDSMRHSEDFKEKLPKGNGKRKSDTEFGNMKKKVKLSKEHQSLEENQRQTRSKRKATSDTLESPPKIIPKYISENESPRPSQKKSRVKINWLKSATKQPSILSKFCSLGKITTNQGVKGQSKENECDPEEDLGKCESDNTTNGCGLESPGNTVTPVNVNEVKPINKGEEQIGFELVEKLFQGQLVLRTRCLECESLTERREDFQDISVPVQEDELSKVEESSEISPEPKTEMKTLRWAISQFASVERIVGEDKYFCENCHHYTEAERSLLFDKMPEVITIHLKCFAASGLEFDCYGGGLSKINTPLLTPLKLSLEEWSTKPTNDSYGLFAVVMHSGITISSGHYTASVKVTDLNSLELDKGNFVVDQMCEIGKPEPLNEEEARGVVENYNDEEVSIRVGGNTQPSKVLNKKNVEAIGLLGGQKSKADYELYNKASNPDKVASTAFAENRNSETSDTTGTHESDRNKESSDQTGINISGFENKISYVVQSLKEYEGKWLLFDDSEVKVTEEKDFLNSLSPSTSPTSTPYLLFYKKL
How it was run: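 Deubiquitinase activity followed as kinetic rhodamine fluorescence release from 150 nM Ub-Rho. 1 nM USP1/UAF1 with compound, after 15 min room-temperature preincubation, in HEPES pH 7.8 buffer containing TCEP, EDTA, BSA and Tween-20.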

[12] = biological target: Cytochrome P450 1A2 (Homo sapiens) (UniProt P05177); assay: p450-cyp1a2 (AID 410; calls by dose curve; also: potency is read from the fitted curve at half-maximal effect); settings: recombinant CYP1A2, luciferin-ME demethylation, luminescence; series mostly up to 57 µM
Cytochrome P450 1A2 (Homo sapiens), sequence (P05177 whole entry, looked up): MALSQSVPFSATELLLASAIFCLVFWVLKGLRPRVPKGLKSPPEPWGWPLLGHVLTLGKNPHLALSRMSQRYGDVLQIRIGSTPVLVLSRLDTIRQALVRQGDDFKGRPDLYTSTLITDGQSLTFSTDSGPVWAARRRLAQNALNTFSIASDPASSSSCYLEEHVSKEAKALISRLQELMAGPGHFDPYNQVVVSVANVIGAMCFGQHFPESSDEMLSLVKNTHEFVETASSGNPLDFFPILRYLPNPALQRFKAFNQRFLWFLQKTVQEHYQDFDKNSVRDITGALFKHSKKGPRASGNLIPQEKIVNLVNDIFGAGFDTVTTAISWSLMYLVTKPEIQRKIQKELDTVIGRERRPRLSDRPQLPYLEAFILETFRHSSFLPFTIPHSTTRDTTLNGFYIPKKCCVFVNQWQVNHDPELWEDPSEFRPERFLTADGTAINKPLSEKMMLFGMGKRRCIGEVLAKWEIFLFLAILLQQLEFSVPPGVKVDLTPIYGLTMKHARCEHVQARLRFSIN
How it was run: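 Human CYP1A2 (20nM) demethylated Luciferin-ME at its Km (100uM) in 100mM KPO4. After 10 min compound preincubation, NADPH regeneration ran the reaction 60 min at room temperature. Luciferin was read by luminescence, normalized to 57 uM furafylline.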

[13] = Stat Signaling Pathway (AID 446; active = well fitted curve in either direction with a large enough effect, not every such curve was filed as active;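 also: ME-180 cervical cancer cells given 40 pM IL-6 alongside compound; SIE-controlled beta-lactamase reporter measured as 460/530 nm FRET emission ratio; % is scaled to controls: 0 for no effect and ±100 for the full control effect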); settings: ME-180 SIE beta-lactamase reporter, IL-6 stimulated, 5 h; at 7.69 µM (top of the series) unless noted
How it was run: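 ME-180 cells carrying a SIE-driven beta-lactamase reporter are stimulated with 40 pM IL-6 for 5 h at 37C in the presence of compound. The 460/530 nm FRET substrate ratio is read after 2.5 h at RT. Data are normalised to 300 pM IL-6 and to 125 nM JAK inhibitor controls.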

[14] = biological target: Cytochrome P450 3A4 (Homo sapiens) (UniProt P08684); assay: qHTS Assay for Activators of Cytochrome P450 3A4 (AID 885); settings: recombinant CYP3A4, Luciferin-PPXE luminescence, 60 min; series mostly up to 57.1 µM; also: nearly all actives have a fitted effect of over 65% in size
Cytochrome P450 3A4 (Homo sapiens), sequence (P08684 whole entry, looked up): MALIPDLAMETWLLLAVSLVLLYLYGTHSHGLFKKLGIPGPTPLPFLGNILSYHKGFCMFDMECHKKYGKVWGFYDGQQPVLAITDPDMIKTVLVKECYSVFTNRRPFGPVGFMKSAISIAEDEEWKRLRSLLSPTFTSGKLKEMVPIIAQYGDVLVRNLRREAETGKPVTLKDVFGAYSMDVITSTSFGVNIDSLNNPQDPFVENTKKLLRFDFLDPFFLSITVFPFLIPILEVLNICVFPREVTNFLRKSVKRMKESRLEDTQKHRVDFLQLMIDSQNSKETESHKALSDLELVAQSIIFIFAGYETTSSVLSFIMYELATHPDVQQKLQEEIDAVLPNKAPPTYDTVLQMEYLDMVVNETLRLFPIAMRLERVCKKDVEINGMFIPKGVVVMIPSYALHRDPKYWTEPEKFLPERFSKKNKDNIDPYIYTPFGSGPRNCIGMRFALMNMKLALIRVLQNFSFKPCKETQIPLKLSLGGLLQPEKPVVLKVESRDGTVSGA
How it was run: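 Human CYP3A4 (20 nM) with Luciferin-PPXE at 25 uM (its KM) in 200 mM KPO4; 10 min compound preincubation, then NADPH regeneration and 60 min reaction at RT. Luciferin read by luminescence; normalized to 57 uM ketoconazole full inhibition.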

[15] = NFAT Signaling Pathway (AID 444; active = well fitted curve in either direction with a large enough effect, not every such curve was filed as active;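 also: carbachol stimulus at about its EC50 of 1 µM final; % is scaled to controls: 0 for no effect and ±100 for the full control effect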); settings: Jurkat NFAT-bla M1, carbachol, beta-lactamase ratio, 5 h; at 7.69 µM (top of the series) unless noted
How it was run: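 Jurkat cells with NFAT-driven β-lactamase reporter and co-expressed M1 receptor, stimulated with carbachol (final 1 uM, ~EC50), compound titration, 5 h at 37 °C. CCF4 loaded 1 h at RT; 460/530 nm ratio gave %activity and AC50.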

[16] = biological target: Cytochrome P450 2C19 (Homo sapiens) (UniProt P33261); assay: qHTS Assay for Inhibitors and Substrates of Cytochrome P450 2C19 (AID 899); settings: recombinant CYP2C19, luciferin-H EGE luminescence; series mostly up to 57.1 µM; also: potency is read from the fitted curve at half-maximal effect; nearly all actives have a fitted effect of over 60% in size
Cytochrome P450 2C19 (Homo sapiens), sequence (P33261 whole entry, looked up): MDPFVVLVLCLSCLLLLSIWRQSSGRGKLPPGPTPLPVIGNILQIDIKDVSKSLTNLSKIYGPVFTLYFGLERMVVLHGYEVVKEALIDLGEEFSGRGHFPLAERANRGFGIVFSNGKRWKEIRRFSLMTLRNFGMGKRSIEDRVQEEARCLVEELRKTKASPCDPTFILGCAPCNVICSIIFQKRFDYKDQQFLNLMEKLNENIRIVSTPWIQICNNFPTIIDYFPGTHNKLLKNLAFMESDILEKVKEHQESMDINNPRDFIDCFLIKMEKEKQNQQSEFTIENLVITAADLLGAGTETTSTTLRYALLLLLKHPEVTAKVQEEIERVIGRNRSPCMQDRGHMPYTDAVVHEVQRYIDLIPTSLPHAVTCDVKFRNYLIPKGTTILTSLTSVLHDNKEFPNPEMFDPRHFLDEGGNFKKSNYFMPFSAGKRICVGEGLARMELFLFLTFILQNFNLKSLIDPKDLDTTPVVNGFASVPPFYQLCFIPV
How it was run: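 5 nM human CYP2C19 with 10uM Luciferin-H EGE (at KM) in 50mM KPO4, compound preincubated 10 min at 37C, then NADPH regeneration for 60 min at 37C. Luciferin read by luminescence after detection reagent; normalized to 57uM ketoconazole as full inhibition.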

[17] = biological target: Cytochrome P450 3A4 (Homo sapiens) (UniProt P08684); assay: qHTS Assay for Inhibitors and Substrates of Cytochrome P450 3A4 (AID 884); settings: recombinant CYP3A4, Luciferin-PPXE luminescence; series mostly up to 57.1 µM; also: potency is read from the fitted curve at half-maximal effect; nearly all actives have a fitted effect of over 50% in size
How it was run: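 20 nM human CYP3A4 with 25 uM Luciferin-PPXE (at KM) in 200 mM KPO4, preincubated 10 min with compound; NADPH regeneration started a 60 min RT reaction. Luciferin detected by luminescence, normalized to 57 uM ketoconazole as full inhibition.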

[18] = measured here: cell count channel max response
[19] = measured here: lipid channel max response

Row | Structure (SMILES) | Potency [1] | activity change, negative = inhibition [2] | Potency [3] | Potency [4] | Potency [5] | Potency [6] | activity change, negative = inhibition [7] | max response [7, 18] | max response [7, 19] | Potency [8] | Potency [9] | Potency [10] | Potency [11] | Potency [12] | activity, negative = inhibition [13] | Potency [14] | activity change, negative = inhibition [15] | Potency [16] | Potency [17]
1 | COCCn1c(=O)c(-c2ccc(OC)cc2)nc2cnc(N3CCN(C)CC3)nc21 | > 11.4 µM (inactive) | 29.4% (inactive) | > 9.22 µM (inactive) | > 46 µM (inactive) | inactive | inactive | 6% (inactive) | 16% | 21% | inactive | inactive | inactive | inactive |  |  |  |  |  | 
2 | CN1CCN(c2ncnc3ccc(-c4cccc(NS(C)(=O)=O)c4)cc23)CC1 | > 11.4 µM (inactive) |  | > 46 µM (inactive) | > 46 µM (inactive) | inactive |  | -4.99% (inactive) | -11.5% | -16% | 6.31 µM (active) | 7.94 µM (active) | 10 µM (active) |  | 25.1 µM (active) | -16.1% (inactive) | inactive |  |  | 
3 | COc1ccccc1-c1nccc(Nc2ccc(F)cc2)n1 | > 11.4 µM (inactive) | 6.43% (inactive) | > 46 µM (inactive) | > 46 µM (inactive) | inactive |  | 4.58% (inactive) | 9.46% | 12.9% | inactive | inactive | inactive |  |  | -4% (inactive) |  | 10.2% (inactive) |  | 
4 | COc1cccc(-c2nc(NC3CCNCC3)c3ccccc3n2)c1 | > 11.4 µM (inactive) | 14.7% (inactive) |  | > 46 µM (inactive) | inactive | inactive | 4.76% (inactive) | 12.9% | 4.05% | 11.2 µM (active) | 11.2 µM (active) | 12.6 µM (active) | inactive | 12.6 µM (active) | 5.39% (inactive) | inactive | 23.4% (inactive) |  | 
5 | COc1ccccc1-c1nccc(NCc2ccccc2)n1 | > 11.4 µM (inactive) | -2.63% (inactive) | > 46 µM (inactive) | > 46 µM (inactive) | inactive |  | 1.38% (inactive) | 3.72% | 0.722% | inactive | inactive | inactive | 22.4 µM (active) | 2.51 µM (active) | 1.51% (inactive) | inactive | 1.11% (inactive) | 7.94 µM (active) | 
6 | Cc1ccccc1-c1cncnc1N1CCN(C)CC1 | > 11.4 µM (inactive) | 7.79% (inactive) | > 46 µM (inactive) | > 46 µM (inactive) | inactive | inactive | 4.3% (inactive) | 4.53% | 8.66% | inactive | inactive | inactive |  | 15.8 µM (active) | 11.4% (inactive) | inactive |  |  | 1.58 µM (active)
7 | CN1CCN(c2ncc3nc(-c4cccc(C#N)c4)c(=O)n(C)c3n2)CC1 | > 11.4 µM (inactive) | 0.861% (inactive) | > 9.22 µM (inactive) | > 46 µM (inactive) | inactive | inactive | 1.68% (inactive) | 0.187% | 0.284% | inactive |  | inactive | inactive | 12.6 µM (active) | -0.0628% (inactive) |  | 13.1% (inactive) |  | 
8 | COc1ccccc1CNc1ncnc2ccc(-c3ccoc3)cc12 |  |  | > 46 µM (inactive) | > 46 µM (inactive) | inactive |  | -10.7% (inactive) | 20% | 4.99% | 0.251 µM (active) | 0.316 µM (active) | 0.141 µM (active) | inactive | 2.51 µM (active) | -21.5% (inactive) | inactive | -7.72% (inactive) |  | 
9 | CS(=O)(=O)Nc1cccc(-c2nc(NC3CC3)c3ccccc3n2)c1 |  | -17.2% (inactive) | > 46 µM (inactive) | > 46 µM (inactive) | inactive | inactive | 3.51% (inactive) | 19.9% | 22.8% | 7.94 µM (active) | 10 µM (active) | 12.6 µM (active) | inactive |  | 4.92% (inactive) |  | 0.73% (inactive) |  | 
10 | Cc1nc2cnc(N3CCN(C)CC3)nc2n(C2CC2)c1=O | > 11.4 µM (inactive) | -13.1% (inactive) | > 9.22 µM (inactive) | > 46 µM (inactive) | inactive |  | 3.22% (inactive) | 14.4% | 16.3% | inactive | inactive |  |  |  | -9.11% (inactive) |  | -3.47% (inactive) |  | 
11 | Cc1ccccc1-c1ccc2ncnc(N3CCNCC3)c2c1 | > 11.4 µM (inactive) |  | > 46 µM (inactive) | > 46 µM (inactive) | inactive | inactive | 6.61% (inactive) | 4.98% | 8.2% | 20 µM (active) | 31.6 µM (active) |  | inactive | 3.16 µM (active) | 9.45% (inactive) | inactive | -1.24% (inactive) |  | 
12 | N#Cc1cccc(-c2ccc3ncnc(NCCN4CCOCC4)c3c2)c1 | > 11.4 µM (inactive) | 1.43% (inactive) | > 46 µM (inactive) | > 46 µM (inactive) | inactive | inactive | 4.75% (inactive) | 5.88% | 7.51% | 12.6 µM (active) | 8.91 µM (active) |  | inactive |  |  |  | 19.4% (inactive) |  | 
